Source: PubChem BioAssay (NCI)
The panel holds about 79,000 compounds, 15% with a hit somewhere; the sample as a whole holds those more often. Activity calls are given as the source filed them. No stated cut-off is given here; in the data, active means growth inhibition above about 70%; inactive means the rest.

What was measured:
[1] = NCI Yeast Anticancer Drug Screen. Data for the rad50 strain (AID 155);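 further: 0% = growth of vehicle-only cultures of the same strain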; details: S. cerevisiae rad50 strain growth inhibition, hits give high values; at 50.0 µM unless noted
Outline: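 Compounds were tested on a yeast strain with an engineered DNA damage repair alteration; the reported value is growth inhibition normalised to vehicle treatment.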

[2] = NCI Yeast Anticancer Drug Screen. Data for the mec2-1 strain (AID 157); details: S. cerevisiae mec2-1 strain, hits give high values; at 50.0 µM unless noted
Outline: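 Mutant yeast (mec2-1) grown with compound; growth inhibition relative to vehicle control reported.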

[3] = NCI Yeast Anticancer Drug Screen. Data for the sgs1 mgt1 strain (AID 161);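 further: 0% = growth of cultures given vehicle only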; details: S. cerevisiae sgs1 mgt1 strain, hits give high values; at 50.0 µM unless noted
Outline: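 Percent growth inhibition was derived by comparing compound-exposed mutant yeast with vehicle-exposed cultures. The strain carries alterations in DNA damage repair.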

[4] = NCI Yeast Anticancer Drug Screen. Data for the cln2 rad14 strain (AID 165);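 further: 0% = growth equal to vehicle treated cultures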; details: S. cerevisiae cln2 rad14 strain, hits give high values; at 50.0 µM unless noted
Outline: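 Readout is yeast growth inhibition versus vehicle-treated controls, using a strain with cln2 and rad14 alterations exposed to compound.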

[5] = NCI Yeast Anticancer Drug Screen. Data for the bub3 strain (AID 167); details: S. cerevisiae bub3 mutant strain, hits give high values; at 50.0 µM unless noted
Outline: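 Growth of a checkpoint-deficient yeast mutant is measured after compound exposure. Values represent inhibition relative to vehicle.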

[6] = NCI Yeast Anticancer Drug Screen. Data for the mlh1 rad18 strain (AID 175); details: S. cerevisiae mlh1 rad18 strain growth inhibition, hits give high values; at 50.0 µM unless noted
Outline: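 Genetically defined yeast (DNA repair-deficient) exposed to compounds; growth inhibition determined relative to vehicle.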

Measured: growth inhibition

CCOc1cc2c(cc1C(C)c1ccc(OC)c(C)c1)OCO2 (stereo not drawn)
active: [4] 74%
inactive: [1] 11.1% | [2] 5.6% | [3] -2.3% | [5] 26.2% | [6] 5.7%

CCCCCCCNC(=O)C(C)Br (stereo not drawn)
inactive: [1] 17.6% | [2] 26.6% | [3] 16.6% | [4] -41.9% | [5] 19.7% | [6] 22.1%

NC(=S)c1ccc2ccccc2c1
inactive: [1] 9.95% | [2] 13.9% | [3] 15.1% | [4] 6.15% | [5] 15.2% | [6] 9.2%

CC(=O)CC/C=C(\C)CC(C)C
inactive: [1] 17.4% | [2] 11.6% | [3] 2.85% | [4] 13.6% | [5] 9.8% | [6] 10.1%

O=C(O)c1ccc(Nc2c3ccccc3nc3ccccc23)cc1
inactive: [1] 49% | [2] 11.6% | [3] 37.3% | [4] 17.2% | [5] 26.8% | [6] 24.6%

CC(=O)C(CCC#N)(CCC#N)C(C)=O
inactive: [1] -18.6% | [2] -24.6% | [3] -4.8% | [4] -5.95% | [5] -1.45% | [6] -16.1%

CC(c1cccc(O)c1)N(C)C (stereo not drawn)
inactive: [1] 5.9% | [2] -2.2% | [3] 0.7% | [4] -10.4% | [5] 1.25% | [6] -3.85%

CCN(CC)c1ccc(/C=C(\C)c2nc3ccc(C)cc3[nH]2)cc1
inactive: [1] -5.25% | [2] -10.7% | [3] 8.1% | [4] 1.8% | [5] -9.3% | [6] 3.45%

O=C(/C=C/c1ccc(-c2ccccc2)cc1)c1ccccc1
inactive: [1] -16.7% | [2] -24.8% | [3] 7.75% | [4] -3.3% | [5] -20.6% | [6] -17.6%

COc1ccc(/C(C)=N/NC(=O)c2ccncc2)cc1OC
inactive: [1] -9.6% | [2] -9.9% | [3] -18.6% | [4] -12.7% | [5] -40% | [6] -4.2%

CC(C)(C1CCC([Si](C2CCCCC2)(C2CCCCC2)C2CCCCC2)CC1)[Si](C1CCCCC1)(C1CCCCC1)C1CCCCC1 (stereo not drawn)
inactive: [1] 8% | [2] -0.15% | [3] -14.4% | [4] -7.2% | [5] 3.3% | [6] -1.95%

COc1ccc(-[n+]2nc(S(=O)(=O)O)c(/C=C/c3ccc(N(C)C)cc3)cc2C#N)cc1
inactive: [1] -13.8% | [2] -9.05% | [3] 20.1% | [4] 6.65% | [5] 5.85% | [6] -9.5%

Clc1ccccc1Nc1nc(Nc2ccccc2Cl)nc(Nc2ccccc2Cl)n1
inactive: [1] 21.1% | [2] 19.4% | [3] 21.6% | [4] 37.9% | [5] 7.3% | [6] 5.95%

CC(=O)CC(=O)c1ccc(C(=O)CC(C)=O)cc1.[Fe]
inactive: [1] -8.1% | [2] -2.35% | [3] -8.3% | [4] 11.7% | [5] 14.4% | [6] 2.15%

COc1ccc(N=C2C(=Nc3ccc(OC)cc3)N(c3ccccc3)C(=S)N2N=C=C2Sc3ccccc3N2C)cc1
inactive: [1] -13.2% | [2] -24% | [3] -18.4% | [4] -8.3% | [5] -4.05% | [6] -32%

COC(=O)CCC(C)C1CCC2(C)C3=C(C(=O)CC12C)C1(C)CCC(O)C(C)(C)C1=C(O)C3 (stereo not drawn)
active: [1] 81.7% | [2] 74.2% | [3] 77.6% | [4] 79.9% | [5] 70.8% | [6] 83.8%

Cc1cc(C)c2c(c1)sc1n[nH]c(=S)n12
inactive: [1] 14.1% | [2] 6.7% | [3] 9.05% | [4] -11.4% | [5] -10.8% | [6] 3.95%

O=[N+]([O-])c1ccc[nH]c1=S
inactive: [1] -5.15% | [2] -15.8% | [3] -20.4% | [4] -7.35% | [5] 23% | [6] -35.6%

COc1ccc(C2OC3=C(Nc4ccccc4N3)C2=O)cc1 (stereo not drawn)
inactive: [1] 19.5% | [2] 5.8% | [3] 27.4% | [4] 14.1% | [5] -14.3% | [6] 46.2%

O=C(NC(=S)Nc1ccccc1F)c1cccc([N+](=O)[O-])c1
active: [2] 77.2% | [3] 79.2% | [6] 80%
inactive: [1] 26.1% | [4] 11.4% | [5] 49.7%

N#Cc1ccccc1NC(=O)C(=O)c1c(O)c2ccccc2oc1=O
inactive: [1] -13.8% | [2] -6.8% | [3] -16.1% | [4] -16.9% | [5] -12.2% | [6] -25%

O=C(NC1CCCCC1)/C(=C\c1ccccc1)NC(=O)c1ccccc1
inactive: [1] -26.8% | [2] -48.4% | [3] -28.6% | [4] 0.05% | [5] -6.8% | [6] -27.4%

CCCCCCCCCOCC(=O)O
inactive: [1] 34.4% | [2] 5.55% | [3] 7.5% | [4] 3.15% | [5] 2.3% | [6] 6.4%

Cc1ccc(C)c(Nc2c(C)ccc(C)c2C(=O)O)c1
inactive: [1] -5.3% | [2] -1.05% | [3] 12.4% | [4] 14% | [5] -10.1% | [6] -12.6%

O=C1c2cc(Cc3ccccc3)c(=O)c(Cc3ccccc3)cc2C(=O)c2cc(Cc3ccccc3)c(=O)c(Cc3ccccc3)cc21
inactive: [1] 23% | [2] -11.3% | [3] -11.3% | [4] -26% | [5] -6.35% | [6] 20.3%

O=C1NCCN1/N=C/c1ccc([N+](=O)[O-])o1
inactive: [1] 26.4% | [2] 9.35% | [3] 37.5% | [4] -29.9% | [5] 14.4% | [6] 25.9%

CC(=O)NC(CCC(=O)O)C(=O)O (stereo not drawn)
inactive: [1] -0.55% | [2] -14.9% | [3] -7.15% | [4] -6.2% | [5] -20.1% | [6] -1.6%

Cc1ccc(S(=O)(=O)N(CC(=O)c2ccccc2)c2ccc(Br)cc2)cc1
inactive: [1] 22.9% | [2] 6.6% | [3] 26.1% | [4] 4.9% | [5] 2.05% | [6] 16.1%

O=C1c2cccc3c([N+](=O)[O-])ccc(c23)C(=O)N1Cc1cccnc1
active: [1] 99.3% | [2] 99.7% | [3] 99.5% | [4] 99.3% | [5] 99.3% | [6] 99.4%

CCOC(=O)c1cc(C(O)C(O)C(O)CO)oc1C (stereo not drawn)
inactive: [1] 14.6% | [2] 2.1% | [3] -6.45% | [4] -13.1% | [5] 21.9% | [6] 18.1%

CCCCN(CCCC)C(=O)C(=O)C(C(=O)c1ccc(OC)cc1)c1ccc(OC)cc1 (stereo not drawn)
inactive: [1] -8.95% | [2] -1.5% | [3] -11.8% | [4] -10.3% | [5] 14.1% | [6] -3.95%

c1ccc(Nc2ccccc2)cc1 (tested in a mixture with another compound)
inactive: [1] 3.1% | [2] 20.2% | [3] 1.95% | [4] 1.6% | [5] 38.7% | [6] 9.8%

O=C(O)Cc1ccc(C(=O)O)cc1
inactive: [1] 21.2% | [2] -1.25% | [3] 5.8% | [4] -13.4% | [5] 13.2% | [6] 32.8%

CCOC(=O)COc1ccc(OC)c2c1C(=O)CCC2
inactive: [1] 21.1% | [2] 16.7% | [3] 6.15% | [4] 29.2% | [5] 10% | [6] 15%

Cc1c2c(c(C)c3c1C(=O)c1cc4c(cc1C3=O)OCO4)OCO2
inactive: [1] -9.1% | [2] -4.35% | [3] -5.35% | [4] -4.7% | [5] -31.9% | [6] -15.4%

NC(=S)Nc1nnc(-c2ccc(-c3nnc(NC(N)=S)o3)cc2)o1
inactive: [1] 18.4% | [2] 6.65% | [3] -21.2% | [4] 5.35% | [5] 2.05% | [6] -8.05%

c1ccc2[nH]c(CSc3nc4ccccc4s3)nc2c1
inactive: [1] 10.1% | [2] 17.2% | [3] 37.5% | [4] 33.6% | [5] -0.75% | [6] 28.6%

OCC(O)C1OC(O)C(O)C(O)C1O (stereo not drawn)
inactive: [1] 1.45% | [2] -7.75% | [3] -32.2% | [4] -49.4% | [5] -6.75% | [6] 10.4%
